Data taken from PubChem BioAssay AID1259415 (National Center for Advancing Translational Sciences (NCATS), 2018).
Hit rate of the full screen: of about 410,000 compounds, about 18,000 (4.4%) were called active. Roughly 7% stayed inconclusive and do not appear here. Shown is part of a subset that was picked to be rich in actives. Unmarked numbers belong to inactive results. No stated cut-off is given here; in the data, active means activity change below about -60%; inconclusive means no clear call, values can overlap the other calls; inactive means above about -39%.

Test: qHTS Assay for inhibitors of the human cytomegalovirus (HCMV)
Settings: HFF cells, HCMV-luciferase reporter, 72 h; at 57.5 µM; stronger effect = lower value
From the text: NCGC Assay Overview: Infection with human cytomegalovirus (HCMV) continues to pose significant threats for pregnant women and immunocompromised hosts. HCMV causes serious morbidity and mortality in transplant recipients, and congenital HCMV is the leading infectious cause of mental retardation and deafness in children. In the 1990s, the annual costs associated with the disease burden of congenital CMV were estimated at around $2 billion. A HCMV vaccine is not available yet and HCMV therapies result in intolerable side effects and emergence of drug resistant viruses. […] Towards this goal we have developed and characterized a luciferase HCMV reporter that was initially used in 96 well plates and then optimized to 1536-well plates for utilization in screening of the MLSMR collection, the NGCG diversity collection and the NCGC Pharmaceutical Collection of approved and investigational drugs.
NCGC Assay Protocol Summary:
This is a cell-based assay for HCMV inhibition in HFFs cells. The screening used 2 compound doses and the HCMV-luciferase at MOI of 1 PFU/cell. Cells were treated and infected with HCMV. At 72 h post infection cell lysates were collected and luciferase activity was determined using the Glomax-Multi + Detection System (Promega, Madison, WI). Data were normalized to the controls for basal activity (buffer only) and known HCMV inhibitors Salinmoycin.
1536-well assay protocol for the assay:
(1) Add 3 ul CMV/HFF cell culture. 1000 cells/well in DMEM nirmal media.
(2) Incubate 16 hr at 37C.
(3) Add 23 nl control compound, 10uM of Salinomycin.
(4) Add 23 nl compounds in DMSO solution.
(5) Add 3 ul CMV suspension. Final 1 puf/ul, Virus stock 2000pfu/ul
(6) Incubate 72 hrs at 37C.
(7) Add 4 ul OneGlo Luc Reagent.
(8) Incubate 5 min at room temperature.
On the % scale 0 is the no-effect control and ±100 the full control effect.

SMILES | activity change, negative = inhibition
CC(C)(C)C(=O)c1c(N)[nH]c(C(=O)c2ccccc2)c1-c1ccc(F)cc1 | -5.27%
Cn1c(=O)n(C)c2cc(C(=O)Nc3ccc4c(c3)OCO4)ccc21 | -96.3% (active)
CCc1nnc(NC(=O)CSc2nnc(COc3ccc(C#N)cc3)n2-c2ccccc2)s1 | 42.5%
CCOC(=O)CNC(=O)CN1C(=O)CCSc2ccccc21 | 55.2%
COc1ccc2c(c1)c(N1CCCC1=O)c(C(=O)Nc1ccc(OC)c(Cl)c1)n2C | -18.9%
CCOc1ccc(NC(=O)CSc2nc3ccccc3c(=O)n2Cc2cccs2)cc1 | -62.8% (active)
CC(=O)c1ccc(NC(c2ccc(F)cc2)c2nnc(-c3ccccc3)o2)cc1 (stereo unspecified) | 16.8%
COc1ccccc1CNC(=O)CCn1c(=O)c2ccccc2n(CC(=O)Nc2ccc(Br)cc2F)c1=O | -12.3%
COc1cc(NC(=O)c2noc3c2CSc2ccccc2-3)cc(OC)c1OC | 40.1%
Cc1c(S(=O)(=O)NC(C)c2ccccc2)c(=O)n(C)c(=O)n1C (stereo unspecified) | -5.67%
CCn1cc2nc(SCc3cccc(F)c3)n(CCc3ccccc3)c(=O)c2n1 | -35.3%
C=C(C)CNC(=S)N/N=C/c1ccccc1OCC(=O)O | -63.4% (active)
CCOC(=O)c1cc2c(=O)n3ccccc3nc2n(CCCOC)c1=NC(=O)C(C)Oc1ccccc1 (stereo unspecified) | -1.73%
COc1ccc2c(C)c(CCC(=O)NCc3ccc(OC)c(OC)c3)c(=O)oc2c1 | -7.55%
N#Cc1ccc(C(=O)Nc2nc(-c3cccs3)c(C(=O)C(F)(F)F)s2)cc1 | -96.5% (active)
COc1ccc(-n2c(=O)c3ccccc3n(Cc3ccccc3Cl)c2=O)cc1 | 7.59%
CCOc1ccccc1Nc1nnc(SCc2ccc(C(=O)OC)o2)s1 | -61.9% (active)
CC(=O)c1cc(CN2CCC(C(=O)Nc3cccc(-c4cscn4)c3)CC2)cs1 | -30.7%
CCn1ccnc1CN(C)C(=O)c1cc(COc2ccc(Cl)cc2OC)on1 | 1.37%
CCOC(=O)C1Sc2[nH]c(=O)sc2C(c2ccc(Cl)cc2)C1C(=O)OCC (stereo unspecified) | -32.8%
COc1ccccc1NC(=O)CSc1oc(-c2ccco2)nc1S(=O)(=O)c1ccc(Br)cc1 | 12.2%
CC(C)c1nnc(NC(=O)C2CCCN2S(=O)(=O)c2ccc(Cl)cc2)s1 (stereo unspecified) | 2.67%
CCOc1ccc(OCC)c(NC(=O)c2c(C)nn(-c3ccccc3)c2-n2cccc2)c1 | -28.6%

SMILES | activity change, negative = inhibition
N#CCc1ccc(NC(=O)c2ccccc2C(=O)Nc2ccc(CC#N)cc2)cc1 | -72.2% (active)
COc1c(Cl)cc(C(=O)N(Cc2ccccc2F)C2CCS(=O)(=O)C2)cc1Cl (stereo unspecified) | -5.18%
Cn1c(SCC(=O)N2CCCc3ccccc32)ncc(C(=O)Nc2ccc(F)cc2)c1=O | -28.8%
COc1ccc(CNC(=O)COCc2cc(-c3cccs3)on2)cc1OC | -28.2%
CC1=NN(Cc2ccccc2)C(=O)/C1=C/c1ccc(N(C)C)cc1 | -61.8% (active)
CCn1c(SCC(=O)NC2CCCC2)nnc1-c1ccoc1C | -17.9%
COc1cccc(CNCc2c(C(=O)O)n(Cc3ccc(C)cc3)c3cc(C)ccc23)c1OC | 3.78%
Fc1ccc(C(Nc2ccc(Cl)c(C(F)(F)F)c2)c2nnc(-c3ccccc3)o2)cc1 (stereo unspecified) | -0.379%
CCOc1cccc(C(=O)Nc2nnc(S(=O)(=O)N(C)c3ccc(C)cc3)s2)c1 | -25.8%
CC(=O)NC(c1ccccc1)c1nc(-c2ccccc2C)cs1 (stereo unspecified) | -25.4%
CCOC(=O)c1ccc(NC(=O)C2CC(=O)NC(=Nc3ccc(C)c(C)c3)S2)cc1 (stereo unspecified) | -14.2%
Cc1ccccc1C(=O)N(Cc1ccc(N(C)C)cc1)CC1CCCO1 (stereo unspecified) | -18.1%
N#Cc1ccc(CSc2nnc(-c3ccccn3)n2-c2ccc(Cl)cc2)cc1 | -9.16%
CC1=C(C)CC(C(=O)NNC(=O)c2csc3c2CCC(C(C)(C)C)C3)C(C(=O)O)C1 (stereo unspecified) | 35%
O=C(CN1CCCCCC1)Nc1ccc(Br)cc1Br | 32.3%
O=C(Nc1nnc(C2CC(=O)N(c3ccc(Cl)cc3)C2)s1)c1ccco1 (stereo unspecified) | 5.75%
CC1CCCCC1NC(=O)CCS(=O)(=O)c1ccc2c(c1)NC(=O)CO2 (stereo unspecified) | -22.8%
Cc1ccc(-n2c(SCC(=O)c3ccccc3)nc3c([nH]c4ccccc43)c2=O)cc1 | 37%
Cn1ncc2c(Nc3cccc4ccccc34)ncnc21 | 87.3%
COc1ccc(-c2csc(-c3c(N)c(C(=O)c4ccc(OC)c(OC)c4)n4ccccc34)n2)cc1 | 9.65%
CCOc1ccc(-n2cnc3c(=O)[nH]c(N)nc32)cc1 | 29.7%
Cc1ccc(S(=O)(=O)N2CCC(C(=O)Nc3cc(C)ccc3C)CC2)cc1 | 10.8%
O=C(CC1C(=O)NCCN1CC(c1ccccc1)c1ccccc1)NCCc1cn[nH]c1 (stereo unspecified) | -37.4%
